Compounds with a hit are over-represented: about 3.6% of the library has one in this group of screens.
Anthrax LF inh2 – anthrax lethal factor protease inhibition; P15917; multiplex microsphere protease cleavage assay, LF; inhibition, % at 10 µM; 0.12% of 360,000 active; AID 588501; further: plate controls were buffer without enzyme for full effect and enzyme alone for no effect
BoNT-A LC inh2 – BoNT A light chain protease inhibition; multiplex microsphere protease substrate cleavage, flow cytometry; inhibition, % at 10 µM; 0.17% of 360,000 active; further: plate controls were buffer without enzyme for full effect and enzyme alone for no effect
Bead autofluor – counter-screen for toxin protease inhibitors: compound fluorescence; compound autofluorescence counterscreen, microsphere flow cytometry; active compounds read high; fluorescence intensity (test concentration not listed); 3.1% of 360,000 active; AID 624483; in the data active means fluorescence intensity above about 16000; inconclusive means no clear call, values can overlap the other calls
BoNT-F LC inh – blocks Botulinum neurotoxin F light chain protease. Multiplex microsphere protease cleavage assay, flow cytometry. inhibition, % at 10 µM. 0.22% of 360,000 active. AID 588497; in the data active means inhibition above about 35%, passing the limit was not always enough; inconclusive means no clear call, values can overlap the other calls; further: plate controls were buffer without enzyme for full effect and enzyme alone for no effect
MazEF act – MazEF (E. coli) toxin RNase activation. P0AE70. FAM/BHQ RNA-DNA oligo cleavage fluorescence, 5 h. activation, % at 20 µM. 0.32% of 350,000 active. AID 504720; in the data active means activation above about 50%
Target sequence (P0AE70 whole entry, looked up): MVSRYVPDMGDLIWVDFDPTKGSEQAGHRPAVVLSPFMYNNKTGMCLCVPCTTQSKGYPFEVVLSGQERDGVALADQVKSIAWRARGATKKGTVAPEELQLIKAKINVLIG
* marks the source's active call; other numbers are inactive results; ? = inconclusive; . = no result given. Unless noted, no stated cut-off is given here; in the data, active means inhibition above about 30%; inconclusive means no clear call, values can overlap the other calls; inactive means below that.

SMILES	Anthrax LF inh2	BoNT-A LC inh2	Bead autofluor	BoNT-F LC inh	MazEF act
COc1ccc(OC)c(S(=O)(=O)ON2C(=O)c3ccccc3C2=O)c1	9	-5	8155	7	2
O=C(NCC1CCCO1)c1ccc(CS(=O)(=O)c2ccc(Cl)cc2)o1 (configuration not stated)	-9	1	22230*	-1	-5
Fc1cnc(N2CCc3ccccc32)nc1N1CCc2ccccc21	-2	0	16473*	-2	-2
NC1=NC2(CCCCC2)N=C(Nc2ccc(F)cc2F)N1	0	-4	24883*	-1	3
O=C(Nc1cccc(C(F)(F)F)c1)c1ccc2nc(-c3ccco3)c(-c3ccco3)nc2c1	28	63*	3371	-7	9
C=CCn1c(SCC(=O)c2cc(C)n(Cc3cccs3)c2C)nnc1-c1ccncc1	2	1	3140	0	2
Cc1ccc(NS(=O)(=O)c2cccc(C(=O)NCC3CCCO3)c2)cc1 (configuration not stated)	?	?	5125	?	-2
CCC(=O)Nc1ccc(S(=O)(=O)Nc2cc(C)on2)cc1	-4	0	10473	-1	6
O=c1ccn([C@@H]2O[C@H](CNCc3cccn3-c3ccncc3)[C@@H](O)[C@H]2O)c(=O)[nH]1	3	0	4430	0	.
COc1ccc(-c2cc(CCCC(=O)NCCc3ccccc3)no2)cc1	-2	0	3846	-4	-2
CC(OC(=O)CN1C(=O)C2CC=CCC2C1=O)C(=O)Nc1ccc(F)cc1Cl (configuration not stated)	-3	0	4278	0	1
Cn1c(CNc2ccc(O)cc2)nc2ccccc21	-11	-4	3241	-6	105*
CCc1noc(C)c1C(=O)NCCc1ccc(OC)c(OC)c1	-2	?	24111*	1	1
COCOCCn1cc(CN2CCS(=O)(=O)N(Cc3ccc(-c4ccc(F)nc4)cc3)C(CC(C)C)C2=O)nn1 (configuration not stated)	0	1	3204	1	-1
Cn1c(=O)c2c(nc(Br)n2Cc2ccc3ccccc3c2)n(C)c1=O	-2	?	20690*	5	9
COc1cccc(CN(C)CCCn2cnc(C(=O)Nc3ccc(C)c(C)c3)n2)c1	4	0	3609	-7	-1
CCCSc1cc(N2CCOCC2)nc(-c2ccccc2Cl)n1	1	0	3054	-3	-5
CCn1c(SCc2cc(=O)[nH]c3ccccc23)nc2c1c(=O)n(C)c(=O)n2C	-2	-4	24332*	-9	5
Cc1cc2cc(C#N)c(SCC(=O)Nc3nonc3C)nc2cc1C	-3	1	4417	-2	63*
Cc1ccc2nc(SCC(=O)c3ccc(Cl)s3)[nH]c2c1	-3	0	19540*	-2	-13
CCOC(=O)CN1C(=O)C(CC)Oc2ccc(Cl)cc21 (configuration not stated)	-1	-4	21455*	-5	-3
CC(C)(C)OC(=O)C[C@H]1C/C=C\C[C@@H](CC(=O)N(CCO)Cc2ccccc2)C(=O)N[C@H](Cc2c[nH]c3ccccc23)COC1=O	2	0	4213	-5	-6
CCC(Sc1nc2cc3c(cc2c(=O)n1Cc1ccco1)OCO3)C(=O)Nc1cccc(OC)c1 (configuration not stated)	-6	1	21154*	2	-11
COc1cc2[nH]c(=O)n(CCCCCC(=O)NCCCN3CCCC3=O)c(=O)c2cc1OC	-3	1	16148*	1	0
COCCCNC(=O)c1c(NC(=O)c2ccco2)n(Cc2ccccc2)c2nc3ccccc3nc12	12	20	2513	10	-2
SMILES	Anthrax LF inh2	BoNT-A LC inh2	Bead autofluor	BoNT-F LC inh	MazEF act
CC(=O)n1cc(/C=C2/N=C(c3ccccc3)OC2=O)c2ccccc21	0	2	10609	8	149*
CC(C)(C)OC(=O)NC(Cc1ccccc1)C(=O)N1CCC(C(=O)NCC(=O)Nc2ccc(F)cc2)CC1 (configuration not stated)	-1	-2	6044	-1	29
CCn1c(SC/C=C/c2ccccc2)nnc1-c1cccs1	1	-3	20863*	-5	-13
O=C(NS(=O)(=O)c1ccccc1)c1ccccc1F	4	0	2815	6	5
COc1ccc(NC(=O)N(C)C[C@H]2OCc3cnnn3CCCC(=O)N([C@H](C)CO)C[C@@H]2C)cc1	0	-1	3284	-12	8
O=C(O)CSc1c(Cl)c(=O)oc2ccc(Cl)cc12	-10	0	2880	-6	2
O=C(COC(=O)CNC(=O)c1ccccc1Cl)Nc1ccccc1Cl	-4	1	2721	8	9
Cc1ccc(SC(C)C(=O)Nc2ccncc2)cc1 (configuration not stated)	1	2	22693*	2	4
Cc1cccc2cc(C(c3nnnn3C(C)(C)C)N(Cc3ccco3)CC3CCCO3)c(=O)[nH]c12 (configuration not stated)	-2	3	21568*	4	-3
Cc1cc(O)c(C(C)C)cc1NC1=NS(=O)(=O)c2ccccc21	-2	-1	16315*	-3	9
Cc1nnc(SCCn2c(N3CC(C)CC(C)C3)nc3c2c(=O)[nH]c(=O)n3C)s1 (configuration not stated)	-1	-2	23049*	-5	12
O=CNc1cc(-c2ccoc2)cn2c(-c3ccc(F)cc3)cnc12	-1	1	4478	3	.
COc1ccc(Cn2c(CCC(=O)NCc3ccco3)nc3cccnc32)cc1	-1	2	22452*	-2	-17
COc1ccc(/C(O)=C/C(=O)C(=O)Nc2c(C)n(C)n(-c3ccccc3)c2=O)cc1	-10	2	21666*	2	-10
Cc1cc(C)nc(N/C(=N\S(=O)(=O)Cc2ccccc2)Nc2cccc(Cl)c2C)n1	-2	0	21814*	-1	8
COc1cccc(C2=NO[C@@H]3C(=O)N(Cc4ccccc4)C(=O)[C@H]23)c1OC	-6	0	8668	-8	3
O=C(COC(=O)c1cnccn1)Nc1cc(S(=O)(=O)N2CCOCC2)ccc1Cl	-6	-1	3955	1	14
CCN(CC)c1ccc(C=Nc2ccc(C#N)cc2)c(O)c1	0	1	2553	-10	-13
COc1ccc(NC(=O)c2ccccc2O)c(OC)c1	-10	5	18765*	5	2
Cc1ccc(S(=O)(=O)Nc2c(C)n(C)n(-c3ccccc3)c2=O)cc1C(=O)NCc1ccco1	6	0	2722	8	5
CN(Cc1ccccc1)Cc1nc2c([nH]1)c(=O)[nH]c(=O)n2C	-3	-1	16968*	-2	8
CCCSc1nc(C)c(C(C)=O)cc1C#N	-6	-1	2073	-11	3
CCCC(=O)Nc1ccc(C#Cc2ccccc2)cc1	-8	4	18787*	5	-4
Cc1cnc(CNC(=O)C2(C)CCCN2CC(C)C)cn1 (configuration not stated)	1	-1	3088	3	.
COc1cccc(N2CCN(Cc3cccnc3)CC2)c1	-4	0	20710*	-4	5
C#CCOCCOCCOCCNc1nc(N2CCN(C(=O)Cn3cc(CC(C)O)nn3)CC2)nc(N2CCN(C(=O)[C@H](C)n3cc(CCC(=O)O)nn3)CC2)n1 (some centres not stated)	-5	-1	4312	-2	11
O=C(Nc1cc(Sc2ccccn2)cc([N+](=O)[O-])c1)c1cccc(F)c1	-2	0	2196	-7	52*

Bioassay records (PubChem)
